Bioassay records as filed in PubChem.
The list is not random: actives were taken first. Their share in the collection is about 0.92%.
FEN1 inh-1 = qHTS Assay for the Inhibitors of Human Flap endonuclease 1 (FEN1); hit rate 0.35% among 390,000; P39748; Potency, µM (series often up to 114 µM), inactives show top-dose activity change, negative = inhibition, usual class: inhibitors; Recombinant FEN1 flap cleavage, fluorescence, 15 min; also: % is scaled to controls: 0 for no effect and ±100 for the full control effect; nearly all actives have a fitted effect of over 65% in size
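Read-out was taken twice, immediately and after 15 min, following addition of 50 nM substrate to 10 nM FEN1 that had sat with test compound for 15 min at room temperature. Curves came from a four-parameter Hill model.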
APE1 inh = qHTS Assay for Inhibitors of the Human Apurinic/apyrimidinic Endonuclease 1 (APE1) | DNA repair nuclease/redox regulator APEX1 (Homo sapiens), P27695 | hit rate 0.35% among 350,000 | Potency, µM (highest dose often 65.8 µM), for inactives: top-dose activity change, negative = inhibition, hits mostly inhibitors | recombinant APE1, TAMRA/BHQ-2 abasic DNA cleavage fluorescence;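 also: plate controls were vehicle for no effect and reference inhibitor for full effect; nearly all actives have a fitted effect of over 55% in size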
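APE1 at 0.75 nM preincubated 15 min at room temperature with compound. Reaction then started with 50 nM double-stranded THF-abasic substrate labelled with TAMRA/BHQ-2, and 525/598 nm fluorescence read kinetically. Activity taken as third-minus-first read difference, normalized to DMSO and NSC13755 controls.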
TDP1 inh = qHTS Assay for Inhibitors of Tyrosyl-DNA Phosphodiesterase (TDP1); Tyrosyl-DNA phosphodiesterase 1 (Homo sapiens), Q9NUW8; recombinant TDP1, AlphaScreen DNA substrate cleavage; Potency, µM (titrated, usually from 130 µM), without a hit: top-dose activity change, negative = inhibition, actives largely listed as inhibitors; hit rate 0.28% among 350,000; also: % is scaled to controls: 0 for no effect and ±100 for the full control effect; nearly all actives have a fitted effect of over 40% in size
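Here, a 5' biotin and 3' phosphotyrosine-FITC DNA oligonucleotide reports Tdp1 activity: intact substrate bridges AlphaScreen beads, while cleavage leaves a 3' phosphate and drops signal. All incubations at room temperature.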
BLM helicase inh = qHTS Assay for Inhibitors of Bloom's syndrome helicase (BLM); AID 2528, 2010; Potency, µM (titrated, usually from 56.1 µM), without a hit: at the highest dose activity change, negative = inhibition, actives largely listed as inhibitors; RecQ-like DNA helicase BLM (Homo sapiens), P54132; hit rate 0.2% among 350,000; recombinant BLM DNA unwinding, fluorescence dequenching;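 also: plate controls were vehicle for no effect and no enzyme for full effect; nearly all actives have a fitted effect of over 35% in size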
RECQ1 helicase = qHTS Assay for Inhibitors of RecQ-Like Dna Helicase 1 (RECQ1); Potency, µM (series often up to 57.3 µM), for the others: at the top dose activity, negative = inhibition, actives largely listed as inhibitors; AID 2549, 2010; hit rate 0.54% among 240,000; RECQ1 DNA unwinding, red fluorescence kinetic read; ATP-dependent DNA helicase Q1 (Homo sapiens), P46063;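 also: plate controls were vehicle for no effect and no enzyme for full effect; nearly all actives have a fitted effect of over 30% in size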
Target sequence (P46063 whole entry, looked up): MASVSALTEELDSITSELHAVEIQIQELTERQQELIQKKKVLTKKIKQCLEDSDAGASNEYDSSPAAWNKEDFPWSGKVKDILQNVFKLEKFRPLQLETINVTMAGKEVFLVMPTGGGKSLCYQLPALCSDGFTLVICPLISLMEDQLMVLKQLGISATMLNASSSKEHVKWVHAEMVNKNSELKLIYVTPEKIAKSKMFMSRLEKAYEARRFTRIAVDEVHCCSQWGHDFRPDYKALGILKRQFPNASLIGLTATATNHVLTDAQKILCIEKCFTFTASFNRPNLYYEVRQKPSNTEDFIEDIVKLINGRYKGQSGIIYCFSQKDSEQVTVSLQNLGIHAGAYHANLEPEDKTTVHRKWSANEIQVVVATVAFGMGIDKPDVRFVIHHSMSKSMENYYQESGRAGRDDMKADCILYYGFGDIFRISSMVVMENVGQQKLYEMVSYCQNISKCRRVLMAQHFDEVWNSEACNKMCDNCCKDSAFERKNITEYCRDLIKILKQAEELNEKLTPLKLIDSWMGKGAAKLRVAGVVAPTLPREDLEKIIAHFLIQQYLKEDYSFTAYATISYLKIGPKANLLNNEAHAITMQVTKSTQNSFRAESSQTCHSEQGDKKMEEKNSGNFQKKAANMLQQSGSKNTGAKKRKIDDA
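RECQ1T1 50 nM; forked duplex (20 bp + 30-nt ss tails) 200 nM, ATP 2 mM final; pH 8.0, 2 mM MgCl2, 2.5 ug/ml poly(dI-dC); 15 min compound preincubation; discontinuous kinetic read over 2 h at RT.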
FEN1 inh-2 = qHTS Assay for the Inhibitors of FEN1: Confirmatory Assay for Cherry-picked Compounds; FEN1 flap cleavage, TAMRA/BHQ2 fluorogenic DNA substrate; shares compounds with FEN1 inh-1; hit rate 79% among 880; Potency, µM, usual class: inhibitors; also: nearly all actives have a fitted effect of over 60% in size
The depositor's hits bear a star; i = inactive; ? = inconclusive; nt = no result shown; [ ] = another dose, or the depositor's remark. Calls follow the shape of the dose curve; as a rule, active = well fitted curve in the direction sought with a large enough effect; inconclusive = small, poorly fitted or top-dose-only effect, or another doubt; inactive = no such curve, though single readings can be large; an effect the other way counts as inactive or inconclusive. Potency is read from the fitted curve at half-maximal effect.

SMILES	FEN1 inh-1	APE1 inh	TDP1 inh	BLM helicase inh	RECQ1 helicase	FEN1 inh-2
COc1cc(/C=C2\SC(=S)N(Nc3ccccc3)C2=O)ccc1O	?	6.1%	0.0%	-28.5%	-2.3%	84.9*
COc1cc(/C=C2/SC(=S)N(CC3CCCO3)C2=O)ccc1O (configuration not stated)	44.7µM*	?	6.9%	-18.7%	31.6µM*	42.6*
O=C1C(=O)N(O)C2CCCCC2N1O (configuration not stated)	17.8µM*	0.4%	0.0%	-2.0%	-5.4%	23.9*
Cc1ccc(NC(=O)CN2C(=O)N/C(=C\c3cccn3-c3cccc(-c4nn[nH]n4)c3)C2=O)cc1	nt	nt	nt	nt	nt	67.5*
CCOC(=S)SSC(=S)OCC	nt	nt	-4.2%	2.3%	nt	nt
CCOC(=O)C(CC)Sc1nnc2[nH]c(=O)cc(C)n12 (configuration not stated)	3.4%	nt	7.8%	2.5%	nt	nt
O=C1/C(=C\c2c(NCCOCCO)nc3ccccn3c2=O)SC(=S)N1Cc1ccco1	?	?	nt	-20.8%	nt	84.9*
Cc1c(NC(=O)C(C)OC(=O)c2ccc([N+](=O)[O-])s2)c(=O)n(-c2ccccc2)n1C (configuration not stated)	-2.1%	?	6.0%	-8.1%	-7.6%	6.01*
CCOc1ccc(S(=O)(=O)Nc2cc(SCC(=O)O)c(O)c3ccccc23)cc1	?	8.7%	nt	?	nt	67.5*
C/C(=N/NC(=O)c1cc2ccccc2cc1O)C1C(=O)c2ccccc2C1=O	50.1µM*	?	-8.0%	28.2µM*	?	60.1*
NC(=O)NC(=O)CC1S/C(=N/N=C2\CSC(=O)N2)NC1=O (configuration not stated)	-12.5%	-6.1%	-1.8%	-0.8%	6.3%	nt
CN1C(=CC=C2C=C(I)C(=O)C(I)=C2)C(C)(C)c2ccccc21	31.6µM*	-1.1%	9.6%	28.2µM*	0.631µM*	84.9*
COc1ccc(-c2c(-c3ccccc3)c(C(=O)C(=O)NCCCN(C)C)n3ccc4cc(OC)c(OC)cc4c23)cc1OC	39.8µM*	-36.9%	nt	36.5%	nt	33.8*
COc1ccc(-c2ccc3ncnc(NCCc4cnc[nH]4)c3c2)cc1OC	nt	nt	nt	nt	nt	30.1*
Nc1ccc2nc(-c3cccc(-c4nc5ccc(N)cc5[nH]4)n3)[nH]c2c1	?	-89.7%	nt	14.1µM*	nt	1.69*
O=C1Nc2ccccc2Oc2cc([N+](=O)[O-])cc(Oc3ccccc3)c21	?	-4.2%	2.6%	-9.7%	1.8%	84.9*
O=C(O)/C=C/c1cn(-c2ccccc2)nc1-c1ccc(-c2ccc([N+](=O)[O-])cc2)o1	?	-4.2%	-4.1%	?	-3.6%	75.7*
CC1C(=O)OC2CC34C5CC(C(C)(C)C)C36C(OC(=O)C6O)OC4(C(=O)O5)C21O (configuration not stated)	nt	-1.6%	9.0%[56.1 µM]	0.0%	4.0%	nt
CN(C)c1ccc(N=Nc2ccc(C(=O)O)cc2)cc1	?	?	nt	-8.0%	nt	37.9*
Cc1ccc(N2CCN(C(=O)c3ccccc3NC(=O)C3CC=CCC3C(=O)O)CC2)cc1 (configuration not stated)	-0.6%	-0.3%	-5.3%	-1.8%	-3.9%	nt
O=C(COC(=O)c1ccc([N+](=O)[O-])o1)NCCc1ccccc1	?	-0.5%	-2.9%	nt	nt	9.53*
Cc1cc(=O)oc2c(CN3CCCC3)c(O)c(Cl)cc12	3.3%	62.0%	nt	-4.0%	nt	nt
CCN1C(Br)=CCc2ccccc21	12.3%	nt	nt	nt	nt	nt
CC1CCCC(NC(=O)COC(=O)c2ccc([N+](=O)[O-])s2)C1C (configuration not stated)	-23.8%	?	0.4%	nt	nt	6.01*
COC(=O)[C@H](CCSC)NC(=O)C/C=C\[C@@H](C)[C@@H](CO)OC	nt	-5.8%[12.4 µM]	3.7%[21 µM]	0.8%[12.4 µM]	-1.9%[11.5 µM]	nt
SMILES	FEN1 inh-1	APE1 inh	TDP1 inh	BLM helicase inh	RECQ1 helicase	FEN1 inh-2
O=C(Nc1cccc([N+](=O)[O-])c1)c1cccc(C(=O)Nc2cccc([N+](=O)[O-])c2)c1	-19.9%	?	0.0%	?	-3.6%	nt
CCN1CCCC1CNC(=O)c1ccc2c(c1)NC(=O)/C(=C\c1ccc(OC)c(OC)c1)S2 (configuration not stated)	?	-30.0%	3.2%	-21.1%	nt	37.9*
Cc1ccc(-c2nn3c(C)nnc3s2)cc1NC(=O)c1ccc(Br)o1	1.4%	-1.7%	6.1%	-2.7%	-12.0%	nt
CCOc1ccc(CC(=O)Nc2cccc(-c3ccc4nnc(C)n4n3)c2)cc1	0.7%	12.9%	8.1%	7.3%	-6.4%	nt
Oc1ccc(CNc2cccnc2)c2cccnc12	nt	nt	4.7%	nt	nt	37.9*
COc1ccc(Cn2c(C)nc3c(c2=O)c2nc4ccccc4nc2n3Cc2ccco2)cc1	39.8µM*	nt	nt	nt	nt	?
COc1ccc([C@H]2CC(=O)c3c(O)cc(O)cc3O2)cc1O	-4.4%	-2.9%	2.9%	-10.6%	-8.4%	nt
COc1cc2nc(N3CCCN(C)CC3)nc(N3CCN(C)CC3)c2cc1OC	-4.2%	nt	nt	nt	nt	nt
CCOC(=O)C1=C(C)N(c2ccc(C)cc2)C(=O)/C1=C\c1ccc(O)c(OC)c1	?	-12.3%	nt	-6.8%	-14.0%	nt
CCn1cc(C(=O)NCc2ccccc2Cl)c(=O)c2cc(S(=O)(=O)N3CCc4ccccc4C3)ccc21	12.7%	nt	-2.3%	-6.1%	nt	nt
CCCCNc1nc(C#N)nc(Nc2ccccc2)n1	nt	-17.9%	6.2%	-7.1%	3.6%	nt
Cn1cc(CN(C(=O)Nc2ccccc2)C2CCCCC2)c2ccccc21	-15.9%	nt	0.0%	-10.6%	nt	nt
CSCC[C@H](NC(=O)[C@H](CO)NC(=O)[C@H](Cc1ccc(O)cc1)NC(=O)[C@@H](N)CO)C(=O)N[C@@H](CCC(=O)O)C(=O)N[C@@H](Cc1cnc[nH]1)C(=O)N[C@@H](Cc1ccccc1)C(=O)N[C@@H](CCCNC(=N)N)C(=O)N[C@@H](Cc1c[nH]c2ccccc12)C(=O)NCC(=O)N[C@@H](CCCCN)C(=O)N1CCC[C@H]1C(=O)N[C@H](C(=O)NCC(=O)N[C@@H](CCCCN)C(=O)N[C@@H](CCCCN)C(=O)N[C@@H](CCCNC(=N)N)C(=O)N[C@@H](CCCNC(=N)N)C(=O)N1CCC[C@H]1C(=O)N[C@H](C(=O)N[C@@H](CCCCN)C(=O)N[C@H](C(=O)N[C@@H](Cc1ccc(O)cc1)C(=O)N1CCC[C@H]1C(=O)O)C(C)C)C(C)C)C(C)C	nt	4.4%	13.4%	nt	-6.8%	nt
Cc1c(C(=O)Nc2ccc(F)cc2)cn2c(nc3ccccc32)c1C#N	8.8%	28.2%	nt	-6.9%	-8.1%	nt
Nc1nc(Sc2ccc([N+](=O)[O-])c3nonc23)c2[nH]cnc2n1	20µM*	nt	nt	nt	nt	42.6*
O=C(Nc1cccc(Nc2ccccc2)c1)c1cnn2c1NC(=C1CC1)C=C2C(F)F	-5.6%	nt	nt	nt	nt	nt
CC(=O)Nc1ccc2nc3c(=O)[nH]c(=O)[nH]c3nc2c1	28.2µM*	nt	?	11.2µM*	nt	37.9*
O=C(CN1C(=O)N/C(=C\c2ccccc2OCc2ccc(C(=O)O)cc2)C1=O)Nc1ccccc1F	?	-24.5%	0.6%[0.0935 µM]	-23.2%	nt	60.1*
Nc1cccc2cc(S(=O)(=O)O)ccc12	8.91µM*	nt	nt	nt	nt	67.5*
N#CNC(=O)c1ccc(-n2cccc2/C=C2\NC(=O)N(CC(=O)Nc3cccc(F)c3)C2=O)cc1	nt	nt	nt	nt	nt	33.8*
